Data: PubChem BioAssay AID1159580 (chemical genetic matrix, 2015)
Several values for one entry are separate records, joined by “and”; a condition that tells them apart may be missing. Identical values can stand only once. The whole screen tested about 5,500 compounds, of which about 2,000 (36%) were called active. Inconclusive results (about 18%) are left out. No stated cut-off is given here; in the data, active means normalized growth mostly below about 0.91 (no sharp cut-off); inconclusive means no clear call, values can overlap the other calls; inactive means mostly above about 0.92. This is one part of the list.

Experiment: chemical genetic growth profiling, strain panel (AID 1159580);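 further: tested at 20 µM; growth read once vehicle control cultures reached saturation at 30 °C; 1 = growth at the plate median or of vehicle wells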
Conditions: S. cerevisiae deletion strains, growth OD

Measured: normalized growth

COc1ccc(-c2cc(=O)c3c(O)cc(O[C@@H]4O[C@H](CO[C@H]5O[C@H](C)[C@@H](O)[C@H](O)[C@@H]5O)[C@@H](O)[C@H](O)[C@H]4O)cc3o2)cc1O
inactive: locus YAL021C, strain ccr4, stronger effect = lower value 1.01 | locus YAL026C, strain drs2, stronger effect = lower value 1.05 | locus YAL030W, strain snc1, stronger effect = lower value 1.02 | locus YBL061C, strain skt5, stronger effect = lower value 1.02 | locus YBR009C, strain hhf1, stronger effect = lower value 1.01 | locus YBR021W, strain FUR4, stronger effect = lower value 1.03 | locus YBR023C, strain chs3, stronger effect = lower value 1.01 | locus YBR171W, strain sec66, stronger effect = lower value 1.02 | locus YBR229C, strain ROT2, stronger effect = lower value 0.994 | locus YBR231C, strain swc5, stronger effect = lower value 1.02 | locus YBR279W, strain paf1, stronger effect = lower value 1.01 | locus YCL011C, strain gbp2, stronger effect = lower value 1.01 | locus YCL016C, strain dcc1, stronger effect = lower value 1.02 | locus YCL029C, strain bik1, stronger effect = lower value 0.986 | locus YCL061C, strain MRC1, stronger effect = lower value 1.01 | locus YCL069W, strain vba3, stronger effect = lower value 1.03 | locus YCR088W, strain abp1, stronger effect = lower value 1.01 | locus YDL005C, strain med2, stronger effect = lower value 1.02 | locus YDL035C, strain GPR1, stronger effect = lower value 0.983 | locus YDL040C, strain nat1, stronger effect = lower value 1 | locus YDL074C, strain BRE1, stronger effect = lower value 1.02 | locus YDL101C, strain DUN1, stronger effect = lower value 0.995 | locus YDL185W, strain tfp1, stronger effect = lower value 0.969 | locus YDL192W, strain arf1, stronger effect = lower value 0.985 | locus YDR001C, strain nth1, stronger effect = lower value 1.01 | locus YDR069C, strain doa4, stronger effect = lower value 1.02 | locus YDR101C, strain arx1, stronger effect = lower value 1 | locus YDR137W, strain rgp1, stronger effect = lower value 1.03 | locus YDR150W, strain NUM1, stronger effect = lower value 0.99 | locus YDR159W, strain sac3, stronger effect = lower value 1.02 | locus YDR162C, strain NBP2, stronger effect = lower value 0.972 | locus YDR195W, strain ref2 1.04 | locus YDR297W, strain sur2, stronger effect = lower value 1.01 | locus YDR318W, strain mcm21, stronger effect = lower value 1 | locus YDR334W, strain swr1, stronger effect = lower value 1.02 | locus YDR335W, strain msn5, stronger effect = lower value 1.01 | locus YDR388W, stronger effect = lower value 0.991 | locus YDR392W, strain spt3, stronger effect = lower value 0.987 | locus YDR502C, strain sam2, stronger effect = lower value 0.993 | locus YEL003W, strain gim4, stronger effect = lower value 1.02 | locus YEL037C, strain rad23, stronger effect = lower value 1.01 | locus YEL061C, strain CIN8 (second series), stronger effect = lower value 1.03 | locus YEL061C, strain CIN8, stronger effect = lower value 0.997 | locus YER015W, strain faa2, stronger effect = lower value 1.01 | locus YER016W, strain bim1, stronger effect = lower value 1.02 | locus YER110C, stronger effect = lower value 0.979 | locus YER111C, strain swi4, stronger effect = lower value 1 | locus YER155C, strain BEM2 (second series), stronger effect = lower value 1 | locus YER155C, strain BEM2, stronger effect = lower value 0.995 | locus YER167W, strain BCK2, stronger effect = lower value 0.981 | locus YFR010W, strain ubp6, stronger effect = lower value 1.02 | locus YGL078C, strain dbp3, stronger effect = lower value 1 | locus YGL086W, strain mad1, stronger effect = lower value 1.01 | locus YGL167C, strain pmr1, stronger effect = lower value 1.01 | locus YGL173C, strain kem1, stronger effect = lower value 1.04 | locus YGL227W, strain vid30, stronger effect = lower value 1.01 | locus YGL240W, strain doc1, stronger effect = lower value 1.04 | locus YGL248W, strain PDE1, stronger effect = lower value 0.999 | locus YGL253W, strain hxk2, stronger effect = lower value 1 | locus YGR078C, strain PAC10, stronger effect = lower value 1.01 | locus YGR135W, strain pre9, stronger effect = lower value 0.956 | locus YGR252W, strain gcn5, stronger effect = lower value 1.04 | locus YHR013C, strain ard1, stronger effect = lower value 1.02 | locus YHR027C, strain rpn1, stronger effect = lower value 1.02 | locus YHR030C, strain SLT2, stronger effect = lower value 0.985 and 1 | locus YHR079C, strain IRE1 (second series), stronger effect = lower value 0.991 | locus YHR079C, strain IRE1, stronger effect = lower value 0.996 | locus YHR094C, strain hxt1, stronger effect = lower value 0.977 | locus YHR129C, strain ARP1, stronger effect = lower value 0.988 | locus YHR142W, strain chs7, stronger effect = lower value 0.978 | locus YHR200W, strain rpn10, stronger effect = lower value 0.989 | locus YIL066C, strain RNR3, stronger effect = lower value 0.994 | locus YIL073C, strain SPO22, stronger effect = lower value 0.963 | locus YIL125W, strain kgd1, stronger effect = lower value 1.01 | locus YIR030C, strain dcg1, stronger effect = lower value 0.985 | locus YJL092W, strain hpr5, stronger effect = lower value 1.02 | locus YJL095W, strain BCK1 (second series), stronger effect = lower value 1.01 | locus YJL095W, strain BCK1, stronger effect = lower value 1.01 and 0.997 | locus YJL115W, strain asf1, stronger effect = lower value 1.03 | locus YJL129C, strain trk1, stronger effect = lower value 1.03 | locus YJL134W, strain LCB3, stronger effect = lower value 0.988 | locus YJL154C, strain vps35, stronger effect = lower value 1.02 | locus YJL164C, strain tpk1, stronger effect = lower value 1.02 | locus YJL166W, strain qcr8, stronger effect = lower value 1.02 | locus YJL168C, strain set2, stronger effect = lower value 1 | locus YJL187C, strain SWE1 (second series), stronger effect = lower value 1 | locus YJL187C, strain SWE1, stronger effect = lower value 1.01 | locus YJR043C, strain POL32, stronger effect = lower value 1.02 | locus YJR066W, strain TOR1, stronger effect = lower value 0.981
